Inconclusive results are not listed. Active and inactive are the calls of the source. The call rests on the fitted dose curve.
What was measured:
[1] = target: Acetylcholinesterase (Homo sapiens) (UniProt P22303); assay: Acetylcholinesterase (AChE) small molecule antagonists: colormetric cell-based qHTS assay (AID 1347395); further: nearly all actives have a fitted effect of over 30% in size
Procedure, shortened: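 Colorimetric readout: DTNB quantifies thiocholine from acetylthiocholine hydrolysed by endogenous AChE of SH-SY5Y cells (2,000/well, plated overnight). Compound pretreatment 30 min, substrate incubation 90 min, both 37 C.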

[2] = target: Acetylcholinesterase (Homo sapiens) (UniProt P22303); assay: Acetylcholinesterase (AChE) small molecule antagonists: enzyme-based qHTS assay (AID 1347397); conditions: Potency: AChE enzyme activity inhibition; outcome: AChE enzyme activity inhibition; further: nearly all actives have a fitted effect of over 55% in size
Procedure, shortened: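 Recombinant human AChE (50 mU/mL) preincubated with compound 30 min at room temperature; acetylthiocholine plus DTNB then added, and thiocholine formation read colorimetrically after 10 min at room temperature. DMSO served as vehicle control.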

[3] = target: Acetylcholinesterase (Homo sapiens) (UniProt P22303); assay: Acetylcholinesterase (AChE) small molecule antagonists: fluorescence cell-based qHTS assay (AID 1347398); conditions: Potency: AChE activity; outcome: AChE activity; further: nearly all actives have a fitted effect of over 50% in size
Procedure, shortened: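 SH-SY5Y cells (2000/well), attached overnight, incubated with compound 30 min at 37 C. Acetylthiocholine plus Thiolite Green then added for 40 min at room temperature. Thiocholine fluorescence (Ex/Em 490/520 nm) reports cellular AChE activity.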

[4] = target: Acetylcholinesterase (Homo sapiens) (UniProt P22303); assay: Acetylcholinesterase (AChE) small molecule antagonists: enzyme-based qHTS assay with human liver microsomes (AID 1347399); conditions: Potency: qHTS inhibition; outcome: qHTS inhibition; further: nearly all actives have a fitted effect of over 60% in size
Procedure, shortened: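 Recombinant human AChE (50 mU/mL in the enzyme mix) and human liver microsomes (0.25 mg/mL final) were preincubated with compound and NADPH (0.25 mg/mL final) for 30 min at 37 C. Acetylthiocholine/DTNB was then added; thiocholine was read colorimetrically after 10 min at room temperature.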
On the % scale 0 is the no-effect control and ±100 the full control effect.

Sequence of Acetylcholinesterase (Homo sapiens) (P22303 whole entry, looked up): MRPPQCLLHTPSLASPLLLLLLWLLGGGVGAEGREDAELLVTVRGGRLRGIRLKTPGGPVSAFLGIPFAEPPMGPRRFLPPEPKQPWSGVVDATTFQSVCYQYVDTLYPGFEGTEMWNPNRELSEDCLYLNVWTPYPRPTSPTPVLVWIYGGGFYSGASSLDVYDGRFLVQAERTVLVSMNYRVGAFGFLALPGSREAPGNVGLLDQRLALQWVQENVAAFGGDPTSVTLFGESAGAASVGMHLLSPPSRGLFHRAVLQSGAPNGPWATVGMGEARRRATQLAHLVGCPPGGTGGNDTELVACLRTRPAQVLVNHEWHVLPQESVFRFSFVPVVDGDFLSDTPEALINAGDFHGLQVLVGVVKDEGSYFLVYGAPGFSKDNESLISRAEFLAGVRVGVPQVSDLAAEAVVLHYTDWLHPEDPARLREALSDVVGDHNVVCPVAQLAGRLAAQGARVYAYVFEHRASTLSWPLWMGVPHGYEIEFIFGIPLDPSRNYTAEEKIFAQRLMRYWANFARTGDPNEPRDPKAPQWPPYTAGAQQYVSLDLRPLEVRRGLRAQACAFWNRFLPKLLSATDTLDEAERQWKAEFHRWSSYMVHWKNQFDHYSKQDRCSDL

CC(CC=O)CC(C)(C)C (stereo unspecified)
inactive: Potency [1] | Potency [2] | Potency [3] | Potency [4]

N#Cc1ccc(C(c2ccc(C#N)cc2)n2cncn2)cc1
inactive: Potency [1] | Potency [2] | Potency [3] | Potency [4]

CCCCCCCCCCCCCc1ccccc1
inactive: Potency [1] | Potency [2] | Potency [3] | Potency [4]

CC/C=C\CCOC(=O)C(C)C
inactive: Potency [1] | Potency [2] | Potency [3] | Potency [4]

O=C(CO)[C@@H](O)[C@H](O)[C@@H](O)CO
inactive: Potency [1] | Potency [2] | Potency [3] | Potency [4]

O=c1[nH]ncc2ccccc12
inactive: Potency [1] | Potency [2] | Potency [3] | Potency [4]

CCCCCCOC(=O)c1ccccc1O
inactive: Potency [1] | Potency [2] | Potency [3] | Potency [4]

COCCO
inactive: Potency [1] | Potency [2] | Potency [3] | Potency [4]

CC(=O)OC1C2(C)CCC(C2)C1(C)C (stereo unspecified)
inactive: Potency [1] | Potency [2] | Potency [3] | Potency [4]

NS(=O)(=O)c1cc2c(cc1Cl)NC(CSCc1ccccc1)=NS2(=O)=O
inactive: Potency [1] | Potency [2] | Potency [3] | Potency [4]

Cc1ccc(S)cc1
inactive: Potency [1] | Potency [2] | Potency [3] | Potency [4]

O=C(CCCCCCC(=O)Nc1ccccc1)NO
inactive: Potency [1] | Potency [2] | Potency [3] | Potency [4]

CN(Cc1ccc(C(C)(C)C)cc1)Cc1cccc2ccccc12
inactive: Potency [1] | Potency [2] | Potency [3] | Potency [4]

COc1ncnc(NS(=O)(=O)c2ccc(N)cc2)c1OC
inactive: Potency [1] | Potency [2] | Potency [3] | Potency [4]

COc1cc(C(=O)OCCCN2CCCN(CCCOC(=O)c3cc(OC)c(OC)c(OC)c3)CC2)cc(OC)c1OC
inactive: Potency [1] | Potency [2] | Potency [3] | Potency [4]

Cc1cccc(C)c1NC(=O)c1cc(S(N)(=O)=O)c(Cl)cc1O
inactive: Potency [1] | Potency [2] | Potency [3] | Potency [4]

Cc1cc(-n2nc3ccc(Cl)cc3n2)c(O)c(C(C)(C)C)c1
inactive: Potency [1] | Potency [2] | Potency [3] | Potency [4]

CNCCO
inactive: Potency [1] | Potency [2] | Potency [3] | Potency [4]

CCCCCCCCCCCCCCCCN(C)C
inactive: activity, negative = inhibition [1] -4.82% [at 10.5 µM] | activity change, negative = inhibition [2] -0.395% [at 10.5 µM] | activity change, negative = inhibition [3] -5.81% [at 10.5 µM] | activity change, negative = inhibition [4] -0.307% [at 10.5 µM]

CC(=O)c1ccc2c(c1)[C@H](NC(=O)c1ccc(F)cc1)[C@@H](O)C(C)(C)O2
inactive: Potency [1] | Potency [2] | Potency [3] | Potency [4]

C=CN1CCCCCC1=O
inactive: Potency [1] | Potency [2] | Potency [3] | Potency [4]

N[C@H](C(=O)O)[C@@H](O)c1ccc(O)c(O)c1
inactive: Potency [1] | Potency [2] | Potency [3] | Potency [4]

COCCc1ccccn1
inactive: Potency [1] | Potency [2] | Potency [3] | Potency [4]

CNC(=S)NC
inactive: Potency [1] | Potency [2] | Potency [3] | Potency [4]

CO[Si](OC)(c1ccccc1)c1ccccc1
inactive: Potency [1] | Potency [2] | Potency [3] | Potency [4]

O=C(N/N=C/c1ccccc1O)c1ccncc1
inactive: Potency [1] | Potency [2] | Potency [3] | Potency [4]

CC(C)CCCCOC(=O)c1ccccc1C(=O)OCCCCC(C)C
inactive: Potency [1] | Potency [2] | Potency [3] | Potency [4]

CCc1ccc(C=O)cc1
inactive: Potency [1] | Potency [2] | Potency [3] | Potency [4]

CCc1cccc(CC)c1NC(=O)C(=O)O
inactive: Potency [1] | Potency [2] | Potency [3] | Potency [4]

O=C(O)c1cccnc1C(=O)O
inactive: Potency [1] | Potency [2] | Potency [3] | Potency [4]

CCOC(=O)/C=C/C(=O)OCC
inactive: Potency [1] | Potency [2] | Potency [3] | Potency [4]

C=C(C)C(=O)OC
inactive: Potency [1] | Potency [2] | Potency [3] | Potency [4]

CCCCCCCC/C=C\CCCCCCCCCCCC(=O)O
inactive: Potency [1] | Potency [2] | Potency [3] | Potency [4]

CC(=O)NC1(c2cccc(F)c2)CCN(CC[C@@]2(c3ccc(Cl)c(Cl)c3)CN(c3ccccc3)C(=O)CO2)CC1
inactive: Potency [1] | Potency [2] | Potency [3] | Potency [4]

O=S(=O)(c1ccccc1)c1ccc(Cl)cc1
inactive: Potency [1] | Potency [2] | Potency [3] | Potency [4]

C[C@H]1O[C@@H](n2cc(F)c(=O)[nH]c2=O)[C@H](O)[C@@H]1O
inactive: Potency [1] | Potency [2] | Potency [3] | Potency [4]

CCCCc1ccc2c(n1)[C@@H](c1ccc(OC)cc1C[C@H](C)C(=O)O)[C@H](C(=O)O)[C@H]2c1ccc2c(c1)OCO2
inactive: Potency [1] | Potency [2] | Potency [3] | Potency [4]

c1ccc2cc3c4ccccc4c4ccccc4c3cc2c1
inactive: Potency [1] | Potency [2] | Potency [3] | Potency [4]

Oc1cccc(O)c1O
inactive: Potency [1] | Potency [2] | Potency [3] | Potency [4]

CN(C)CCOCCO
inactive: Potency [1] | Potency [2] | Potency [3] | Potency [4]

Cc1occc(=O)c1OC(=O)C(C)C
inactive: Potency [1] | Potency [2] | Potency [3] | Potency [4]

Nc1ccc(C(=O)NCC(=O)O)cc1
inactive: Potency [1] | Potency [2] | Potency [3] | Potency [4]

COc1ccc(OC(=O)N(CC(=O)O)Cc2ccc(OCCc3nc(-c4ccccc4)oc3C)cc2)cc1
inactive: Potency [1] | Potency [2] | Potency [3] | Potency [4]

CCCCC(CC)C(=O)OC(C)C (stereo unspecified)
inactive: Potency [1] | Potency [2] | Potency [3] | Potency [4]
